# Assay results as given in the supplement of paper PMC12282887.
# ± gives the standard deviation of the averaged measurements.
# Columns and labels:
# Test in all cases: promoter activity interaction Z-score (Lux/OD deviation from empty-vector control); higher = stronger promoter induction by the compound
# [1] = test system: E. coli BW25113 marRABp lux reporter; settings: 117.2 µg/ml
# Procedure, shortened: (§1)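 E. coli BW25113 (wild type or marA, soxS or rob deletion) carrying low-copy luxCDABE promoter reporters grew in 40 µl LB Lennox in 384-well plates at 37°C. Each compound was tested at four 1:2 dilutions in biological duplicates. OD600 and luminescence were read every 30 min for 12 h. Areas were taken over 0–8 h (wild type) or 1–9 h (mutants), and wells below 10% of median growth area were removed. The score is the Z-transformed residual of growth-normalised luminescence fitted against the empty-vector control.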
# [2] = test system: E. coli BW25113 micFp lux reporter
# Procedure, shortened: as §1
# [3] = test system: E. coli BW25113 ompFp lux reporter
# Procedure, shortened: as §1
# [4] = test system: E. coli BW25113 robp lux reporter
# Procedure, shortened: as §1
# [5] = test system: E. coli BW25113 soxSp lux reporter
# Procedure, shortened: as §1
# [6] = test system: E. coli BW25113 tolCp lux reporter
# Procedure, shortened: as §1
# [7] = 14.6 µg/ml, genetic background: wild type
# [8] = 14.6 µg/ml, genetic background: ΔmarA
# [9] = 14.6 µg/ml, genetic background: Δrob
# [10] = 14.6 µg/ml, genetic background: ΔsoxS
# [11] = 29.3 µg/ml, genetic background: wild type
# [12] = 29.3 µg/ml, genetic background: ΔmarA
# [13] = 29.3 µg/ml, genetic background: Δrob
# [14] = 29.3 µg/ml, genetic background: ΔsoxS
# [15] = 58.6 µg/ml, genetic background: wild type
# [16] = 58.6 µg/ml, genetic background: ΔmarA
# [17] = 58.6 µg/ml, genetic background: Δrob
# [18] = 58.6 µg/ml, genetic background: ΔsoxS
# [19] = 117.2 µg/ml, genetic background: wild type
# [20] = 117.2 µg/ml, genetic background: ΔmarA
# [21] = 117.2 µg/ml, genetic background: Δrob
# [22] = 117.2 µg/ml, genetic background: ΔsoxS
smiles,measurement,setting,value
c1ccc2[nH]ccc2c1 [Indole],promoter activity interaction Z-score,[1]; genetic background: Δrob,0.0948 ± 0.28
same,promoter activity interaction Z-score,[1]; genetic background: ΔsoxS,0.629 ± 0.47
same,promoter activity interaction Z-score,[2]; [7],-0.0516 ± 0.12
same,promoter activity interaction Z-score,[2]; [8],0.0327 ± 0.011
same,promoter activity interaction Z-score,[2]; [9],0.00243 ± 0.044
same,promoter activity interaction Z-score,[2]; [10],0.0247 ± 0.094
same,promoter activity interaction Z-score,[2]; [11],-0.0146 ± 0.021
same,promoter activity interaction Z-score,[2]; [12],-0.0163 ± 0.074
same,promoter activity interaction Z-score,[2]; [13],0.00613 ± 0.19
same,promoter activity interaction Z-score,[2]; [14],0.586 ± 0.069
same,promoter activity interaction Z-score,[2]; [15],0.0628 ± 0.13
same,promoter activity interaction Z-score,[2]; [16],-0.00313 ± 0.016
same,promoter activity interaction Z-score,[2]; [17],-0.138 ± 0.18
same,promoter activity interaction Z-score,[2]; [18],0.204 ± 0.28
same,promoter activity interaction Z-score,[2]; [19],0.516 ± 0.39
same,promoter activity interaction Z-score,[2]; [20],-0.0638 ± 0.0022
same,promoter activity interaction Z-score,[2]; [21],0.0554 ± 0.19
same,promoter activity interaction Z-score,[2]; [22],0.622 ± 0.087
same,promoter activity interaction Z-score,[3]; [7],0.322 ± 0.069
same,promoter activity interaction Z-score,[3]; [8],0.511 ± 0.0093
same,promoter activity interaction Z-score,[3]; [9],0.571 ± 0.51
same,promoter activity interaction Z-score,[3]; [10],0.225 ± 0.49
same,promoter activity interaction Z-score,[3]; [11],0.195 ± 0.09
same,promoter activity interaction Z-score,[3]; [12],0.309 ± 0.31
same,promoter activity interaction Z-score,[3]; [13],0.788 ± 0.39
same,promoter activity interaction Z-score,[3]; [14],0.734 ± 0.24
same,promoter activity interaction Z-score,[3]; [15],0.0808 ± 0.21
same,promoter activity interaction Z-score,[3]; [16],-0.0711 ± 0.22
same,promoter activity interaction Z-score,[3]; [17],-0.121 ± 0.61
same,promoter activity interaction Z-score,[3]; [18],-0.221 ± 0.36
same,promoter activity interaction Z-score,[3]; [19],0.63 ± 0.055
same,promoter activity interaction Z-score,[3]; [20],0.332 ± 0.29
same,promoter activity interaction Z-score,[3]; [21],0.341 ± 0.29
same,promoter activity interaction Z-score,[3]; [22],0.406 ± 0.096
same,promoter activity interaction Z-score,[4]; [7],0.568 ± 0.58
same,promoter activity interaction Z-score,[4]; [8],1.11 ± 0.29
same,promoter activity interaction Z-score,[4]; [9],0.842 ± 0.094
same,promoter activity interaction Z-score,[4]; [10],0.694 ± 0.19
same,promoter activity interaction Z-score,[4]; [11],0.773 ± 0.055
same,promoter activity interaction Z-score,[4]; [12],1.1 ± 0.014
same,promoter activity interaction Z-score,[4]; [13],0.598 ± 0.34
same,promoter activity interaction Z-score,[4]; [14],0.773 ± 0.2
same,promoter activity interaction Z-score,[4]; [15],-0.0581 ± 0.17
same,promoter activity interaction Z-score,[4]; [16],0.148 ± 0.5
same,promoter activity interaction Z-score,[4]; [17],0.569 ± 0.13
same,promoter activity interaction Z-score,[4]; [18],0.0833 ± 0.58
same,promoter activity interaction Z-score,[4]; [19],0.0933 ± 0.09
same,promoter activity interaction Z-score,[4]; [20],0.0401 ± 0.093
same,promoter activity interaction Z-score,[4]; [21],-0.335 ± 0.55
same,promoter activity interaction Z-score,[4]; [22],0.0103 ± 0.36
same,promoter activity interaction Z-score,[5]; [7],0.0112 ± 0.045
same,promoter activity interaction Z-score,[5]; [8],-0.0857 ± 0.076
same,promoter activity interaction Z-score,[5]; [9],-0.0709 ± 0.072
same,promoter activity interaction Z-score,[5]; [10],0.0403 ± 0.38
same,promoter activity interaction Z-score,[5]; [11],-0.034 ± 0.11
same,promoter activity interaction Z-score,[5]; [12],0.0579 ± 0.018
same,promoter activity interaction Z-score,[5]; [13],-0.0043 ± 0.038
same,promoter activity interaction Z-score,[5]; [14],0.238 ± 0.052
same,promoter activity interaction Z-score,[5]; [15],-0.0963 ± 0.0079
same,promoter activity interaction Z-score,[5]; [16],-0.00367 ± 0.068
same,promoter activity interaction Z-score,[5]; [17],-0.169 ± 0.082
same,promoter activity interaction Z-score,[5]; [18],-0.175 ± 0.24
same,promoter activity interaction Z-score,[5]; [19],-0.134 ± 0.044
same,promoter activity interaction Z-score,[5]; [20],-0.1992 ± 0.0019
same,promoter activity interaction Z-score,[5]; [21],-0.22 ± 0.15
same,promoter activity interaction Z-score,[5]; [22],-0.0773 ± 0.035
same,promoter activity interaction Z-score,[6]; [7],0.801 ± 1.5
same,promoter activity interaction Z-score,[6]; [8],0.744 ± 0.49
same,promoter activity interaction Z-score,[6]; [9],-0.506 ± 0.39
same,promoter activity interaction Z-score,[6]; [10],-0.474 ± 0.23
same,promoter activity interaction Z-score,[6]; [11],-0.36 ± 0.35
same,promoter activity interaction Z-score,[6]; [12],0.821 ± 1.3
same,promoter activity interaction Z-score,[6]; [13],0.287 ± 0.068
same,promoter activity interaction Z-score,[6]; [14],2.02 ± 0.35
same,promoter activity interaction Z-score,[6]; [15],-0.246 ± 0.9
same,promoter activity interaction Z-score,[6]; [16],0.0426 ± 0.17
same,promoter activity interaction Z-score,[6]; [17],-0.244 ± 0.44
same,promoter activity interaction Z-score,[6]; [18],1.06 ± 0.6
same,promoter activity interaction Z-score,[6]; [19],-0.0345 ± 0.59
same,promoter activity interaction Z-score,[6]; [20],-0.841 ± 0.13
same,promoter activity interaction Z-score,[6]; [21],-1.12 ± 0.97
same,promoter activity interaction Z-score,[6]; [22],-0.0289 ± 0.16
